RTF Ca sens act = increases calcium sensitivity of human cardiac regulated thin filaments. activation, % at 7.2 µM. IANBD-labeled TnC RTF fluorescence at EC20 calcium; 0% EC20 calcium, 100% full calcium. actives 0.24% (n = 340,000). P19429+P45379;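 active = activation above the mean over all tested compounds plus 3 SD, cut at about 30% in these data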;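 note: rise in fluorescence read as greater calcium sensitivity of cardiac thin filaments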
CRFBP-R2 block = antagonists of CRF-binding protein/CRF-R2 receptor complex. HEK293 CRF-R2/CRF-BP, CRF-induced calcium fluorescence. inhibition, % at 11.8 µM. actives 0.59% (n = 350,000). AID 588475;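 active = inhibition of the ligand-induced calcium signal above about 50% at the single tested concentration, limit read from the data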
Cardiac RTF inh = cardiac RTF calcium desensitization; actives 0.12% (n = 340,000); IANBD-labeled cardiac RTF, Ca2+ fluorescence; AID 493244; P19429+P45379; inhibition, % at 7.15 µM;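 active = inhibition above the mean inhibition of all tested compounds plus 3 SD, cut at about 17% in these data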;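 note: assay run at fixed EC70 calcium of 1.6 mM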
CRFR2-BP ag = agonists of human CRF-binding protein/CRF-R2 receptor complex | activation, % at 13.2 µM | actives 0.46% (n = 350,000) | HEK293 CRF-R2/CRF-BP, calcium dye fluorescence (FLIPR); percent of saturating CRF peptide response;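 active = activation of at least 50%, plus an integration ratio under a set limit after plate pattern correction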;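 note: plate controls were neutral control wells without compound for no effect and CRF at EC100 for full effect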
IDE cell inh = inhibitors of human insulin-degrading enzyme in cells; HEK cells, FAbetaB cleavage, fluorescence polarization; actives 0.41% (n = 320,000); inhibition, % at 5.59 µM;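 active = percent inhibition above the average of all tested compounds plus 3 SD, set per screening campaign, cut at about 16% in these data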;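 note: IDE supplied by intact live HEK cells; FP after avidin binding of uncleaved biotin substrate so inhibition keeps polarization high; 0% = DMSO wells and 100% = 60 µM reference IDE inhibitor Ii1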
Target sequence (P14735 whole entry, looked up): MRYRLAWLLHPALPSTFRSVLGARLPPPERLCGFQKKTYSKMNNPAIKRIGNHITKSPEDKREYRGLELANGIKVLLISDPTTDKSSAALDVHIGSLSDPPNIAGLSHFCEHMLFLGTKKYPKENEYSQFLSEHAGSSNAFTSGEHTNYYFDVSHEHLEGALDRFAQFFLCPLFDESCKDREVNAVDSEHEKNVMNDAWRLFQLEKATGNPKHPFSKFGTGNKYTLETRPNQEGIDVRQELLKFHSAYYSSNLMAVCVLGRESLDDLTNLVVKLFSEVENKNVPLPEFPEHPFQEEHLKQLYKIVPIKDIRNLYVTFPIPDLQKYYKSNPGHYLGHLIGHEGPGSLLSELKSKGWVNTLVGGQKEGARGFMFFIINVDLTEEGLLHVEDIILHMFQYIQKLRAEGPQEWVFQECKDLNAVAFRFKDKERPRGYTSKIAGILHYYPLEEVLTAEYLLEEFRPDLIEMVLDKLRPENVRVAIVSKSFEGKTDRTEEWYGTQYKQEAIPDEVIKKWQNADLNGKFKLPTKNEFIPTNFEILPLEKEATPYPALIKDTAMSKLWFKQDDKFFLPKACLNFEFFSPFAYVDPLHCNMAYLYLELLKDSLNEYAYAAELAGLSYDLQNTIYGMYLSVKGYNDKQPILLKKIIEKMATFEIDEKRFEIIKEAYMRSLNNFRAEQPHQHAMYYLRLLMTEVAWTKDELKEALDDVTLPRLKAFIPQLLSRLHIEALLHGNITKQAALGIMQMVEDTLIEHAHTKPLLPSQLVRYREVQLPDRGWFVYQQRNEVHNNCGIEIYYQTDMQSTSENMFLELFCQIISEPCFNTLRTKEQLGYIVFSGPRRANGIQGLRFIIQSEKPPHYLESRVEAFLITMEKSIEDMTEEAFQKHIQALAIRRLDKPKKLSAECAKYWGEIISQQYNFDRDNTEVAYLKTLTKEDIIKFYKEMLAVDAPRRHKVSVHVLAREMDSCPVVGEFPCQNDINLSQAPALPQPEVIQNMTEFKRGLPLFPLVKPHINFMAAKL
IDE cell activ = IDE (human) activation, cell-based | activation, % at 5.96 µM | P14735 | HEK cells, FAbeta-B cleavage, fluorescence polarization; 0% vehicle, 100% cell-free pure enzyme wells | actives 0.073% (n = 340,000);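 active = activation above the mean of all tested compounds plus 3 SD, set per screening campaign, cut at about 17% in these data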
* hit, by the source's call; i = inactive; . = not tested or not shown. This is a sample that favours compounds with a hit; in the whole collection about 1.5% have one here.

SMILES	RTF Ca sens act	CRFBP-R2 block	Cardiac RTF inh	CRFR2-BP ag	IDE cell inh	IDE cell activ
CC(C)(CNc1ccc(S(=O)(=O)C(F)(F)F)cc1[N+](=O)[O-])N1CCOCC1	-2	6	4	2	-3	6
Nc1ccc(/C=C/C(=O)c2cccs2)cc1	8	-73	-15	103*	11	-27
O=C(N/N=C/c1cc(Cl)cc([N+](=O)[O-])c1O)NC12CC3CC(CC(C3)C1)C2	-6	53*	-16	-3	-2	7
O=C(CCN1C(=O)c2ccc([N+](=O)[O-])cc2C1=O)Nc1ccccc1C(=O)O	-5	1	-4	-1	-5	4
COCCN(CCOC)Cc1c(O)ccc2c1O/C(=C\c1ccc(C)o1)C2=O	147*	5	-86	4	4	-8
O=c1[nH]c2ccc(Cl)cc2[nH]1	-2	109*	-3	2	.	2
CCCc1ccc(C(=O)NC(=O)c2ccccc2O)cc1	7	27	-6	51*	8	-6
CCOC(=O)c1cc2ccccc2n1CCN(CC)CC	4	-9	-1	74*	-3	7
CC(=O)Oc1ccc(-n2c(=O)c3ccccc3c3ccccc3c2=O)cc1	5	32	-2	-1	1	4
NC(=S)N/N=C/c1ccccc1OC(=O)/C=C/c1ccccc1	-4	124*	3	-1	-1	4
COc1ccc(CNC(=O)CN2CCN(S(=O)(=O)c3cc(Br)ccc3Br)CC2)cc1OC	-1	60*	-7	-1	.	1
NC(=O)C1=C(N=C2CCCCC2)CCCC1	0	7	1	0	.	5
Cc1cccc(/C(N)=N/OC(=O)COc2ccc(Cl)cc2)c1	3	2	5	0	3	8
COc1ccccc1N1CCN(C(c2ccc(Cl)cc2)c2nnnn2C(C)(C)C)CC1 (stereo unspecified)	0	119*	-3	-2	4	5
O=c1c2cc(Br)ccc2nc(-c2ccc([N+](=O)[O-])cc2)n1O	2	12	-7	101*	2	2
O=C1c2cccc3c(O)ccc(c23)C(=O)N1Cc1ccccc1	957*	-196	i	248	-16	59*
CCCC(=O)NC(C)c1nc2ccccc2[nH]1 (stereo unspecified)	1	58*	-4	-2	-4	3
O=C1N=c2ccccc2=C1c1sc(Nc2cccc(O)c2)nc1O	-1	22	-16	-1	4	0
COc1cccc(/C=N/N2C(=O)CSC2=S)c1O	-3	12	-3	0	5	-4
CC1(C)CC(=O)C(C2C3=C(CC(C)(C)CC3=O)Oc3c(Br)cc(Br)cc32)=C(O)C1 (stereo unspecified)	-6	47	-7	82*	1	0
O=C(c1cc2cc(Cl)ccc2[nH]1)N1CCN(c2ccccn2)CC1	1	-16	7	2	0	1
Cn1c(=O)c2cc3ccc(Cl)cc3nc2n(C)c1=O	.	52*	.	-1	11	.
O=C(NCCc1ccc(Cl)cc1)c1ccc(CS(=O)Cc2ccc(Cl)cc2)o1 (stereo unspecified)	4	2	-1	0	0	-8
Nc1ccccc1SC1CC(=O)N(c2ccc3c(c2)OCO3)C1=O (stereo unspecified)	.	84*	.	-1	-3	.
CC(/C=C/c1ccccc1)=N\Nc1nc2c(c(=O)[nH]c(=O)n2C)n1CCO	.	8	.	-2	3	.
COc1ccc(CN(C2CCCCC2C)S(=O)(=O)c2ccc(S(=O)(=O)N(C)C)cc2)cc1OC (stereo unspecified)	6	-139	-12	148*	-4	4
Cc1nn(C)c(C)c1NC(=S)Nc1ccc(S(=O)(=O)Nc2ncccn2)cc1	-4	-2	-1	-1	2	3
CC(=O)NCCN=C(C)c1sc2ccccc2c1O	-4	18	-5	-2	8	-1
Cc1cccc(NS(=O)(=O)c2cccc(C(=O)N3CCC3)c2)c1	3	-9	2	-1	2	-6

Bioassay records: PubChem, several laboratories
